HT1080-NT tox: kills 2HG-producing HT-1080-NT fibrosarcoma cells | HT-1080-NT fibrosarcoma viability, CellTiter-Glo ATP luminescence, 48 h | Potency, µM (series often up to 46.1 µM), for inactives: top-dose activity, negative = less viability, most hits filed as cytotoxic | 360,000 tested, 1.6% active | AID 686970;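 also: NT is the 2HG producing partner of a matched IDH1 knockdown line; 0% = DMSO-treated cells and -100% = media-only wells without cells; nearly all actives have a fitted effect of over 55% in size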
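HT-1080-NT fibrosarcoma cells (2HG-overproducing), 750 cells/well in RPMI with 5% FBS, dosed after 2 h and incubated 48 h at 37C. CellTiter-Glo luminescence normalized to DMSO and no-cell wells; concentration-response curves fitted and classed.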
HT1080 IDH1KD tx: toxicity to HT-1080 IDH1 knockdown cells (counter line) | AID 686971 | 360,000 tested, 2% active | HT-1080 IDH1 knockdown viability, ATP luminescence, 48 h | Potency, µM (titrated, usually from 46.1 µM), inactives show at the top dose activity, negative = toxicity, hits mostly cytotoxic;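 also: 0% = DMSO wells and -100% = cell-free medium wells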
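Using the IDH1-knockdown HT-1080 line run in the same batch and compound series as the NT line, viability after 48 h at 37 °C was determined by CellTiter-Glo luminescence and expressed as % activity.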
TDP1 cell noCPT: qHTS for Inhibitors of human tyrosyl-DNA phosphodiesterase 1 (TDP1): qHTS in cells in absence of CPT | DT40 Tdp1-/- hTDP1 cells, no CPT, ATP luminescence, 48 h | Potency, µM (top dose mostly 46.2 µM), for inactives: at the top dose activity change, negative = growth inhibition, hits mostly inhibitors | 420,000 tested, 15% active | AID 686978, 2013; also: nearly all actives have a fitted effect of over 55% in size
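Chicken DT40 Tdp1-/- cells complemented with human TDP1, screened without camptothecin (DMSO vehicle only), 400 cells/well. Compounds pin-transferred, cells incubated at 37 °C for at least 48 hr. Growth read as ATP-dependent luminescence (CellTiter-Glo, 30 min at RT).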
KB-V1 cytotox: kills drug-selected multidrug resistant KB-V1 cells | 400,000 tested, 3.4% active | AID 1347076 | Potency, µM (highest dose often 46.1 µM), hits mostly cytotoxic | KB-V1 MDR cells viability, CellTiter-Glo, 72 h; also: nearly all actives have a fitted effect of over 60% in size
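In this primary screen, KB-V1 cells overexpressing P-gp are incubated with library compounds (lowest to highest concentration) for 72 h at 37 degrees C before a luminescent ATP viability read.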
TDP1 cell CPT: DT40-hTDP1 cell growth loss with CPT. chicken DT40 Tdp1-/-;hTDP1 cells + 20 nM CPT, ATP luminescence, 48 h. Potency, µM (doses to about 46.2 µM), for the others: at the top dose activity change, negative = growth inhibition, usual class: inhibitors. 420,000 tested, 12% active; also: nearly all actives have a fitted effect of over 55% in size
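Chicken DT40 Tdp1-/- cells stably complemented with human TDP1 were seeded at 400 cells/well in medium containing 20 nM camptothecin, exposed to pin-transferred compounds, and grown at 37 °C for at least 48 hr. Viability was read as ATP luminescence.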
KB-3-1 tox: kills parental KB-3-1 adenocarcinoma cells; 400,000 tested, 1.4% active; KB-3-1 viability, CellTiter-Glo ATP luminescence, 72 h; AID 1347075; Potency, µM (titrated, usually from 46.1 µM), actives largely listed as cytotoxic; also: nearly all actives have a fitted effect of over 60% in size
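KB-3-1 parental drug-naive adenocarcinoma cells in DMEM/10% FBS, incubated 72 h at 37 C with pin-transferred compounds across a concentration series. Viability by CellTiter-Glo luminescence; concentration-response curves fitted after normalization.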
* marks the source's active call; other numbers are inactive results; i = inactive; ? = inconclusive; / = no result shown; ! = a repeat was not active; [ ] = another dose, or the depositor's remark. In the library only some 19% were active in any assay of this set; here they are far more common. Calls follow the shape of the dose curve; as a rule, active = well fitted curve in the direction sought with a large enough effect; inconclusive = small, poorly fitted or top-dose-only effect, or another doubt; inactive = no such curve, though single readings can be large; an effect the other way counts as inactive or inconclusive. Unless noted, % is scaled to controls: 0 for no effect and ±100 for the full control effect; potency is read from the fitted curve at half-maximal effect.

SMILES | HT1080-NT tox | HT1080 IDH1KD tx | TDP1 cell noCPT | KB-V1 cytotox | TDP1 cell CPT | KB-3-1 tox
O=C1c2ccccc2C(=O)N1CCOc1ccccc1 | -5.1% | -1.4% | -12.1% | i | 0.2% | i
COc1ccc(-c2ccc(CN3C(CC(C)C)C(=O)N(Cc4cn(CC5CCCCC5)nn4)CCS3(=O)=O)cc2)cc1OC (centres undefined) | -14.8% | ? | 20.6µM* | ? | 23.1µM* | i
COC(=O)C1[C@H]2C(=O)N(Cc3cccs3)C[C@]23C=C[C@H]1O3 (some centres undefined) | 12.2% | -3.6% | -9.4% | i | 11.4% | i
O=C(C[n+]1ccccc1)N1c2ccccc2Sc2ccccc21 | -16.5% | -16.1% | ? | i | ? | i
COc1cc(=O)n2c(c1C(=O)NCc1ccco1)CCN(C(=O)c1cccnc1SC)CC2 | / | / | -4.5% | / | 12.0%[9.04 µM] | /
O=C(NCc1cc2ccccc2[nH]1)C1CCC(=O)N(CC2CCCCC2)C1 (centres undefined) | -2.1% | -9.2% | -28.9% | i | ? | i
O=C(C1COc2ccccc2O1)N1CCN(c2nc3ccc([N+](=O)[O-])cc3s2)CC1 (centres undefined) | 0.8% | 11.3% | 23.1µM* | i | ? | i
CCOC(=O)c1c(C)oc2ncnc(Nc3cc(C)cc(C)c3)c12 | / | / | -7.7% | i | -14.6% | i
Cc1cc2nc(C3CCCCC3)c(Cc3cccc(Cl)c3)n2c(C)c1Br | 12.6% | -1.7% | -25.2% | i | -18.0% | i
Cc1ccc(C(=O)Nc2cccc(-c3nc(CNC(=O)c4ccc5ccccc5n4)c(C)o3)c2)s1 | / | / | 16.4µM* | / | ? | /
CCCCCn1c(=O)[nH]c2cc(C(=O)N3CCN(c4ccc(F)cc4)CC3)ccc2c1=O | ? | 0.1% | 8.2µM* | ? | ? | ?
CN(C(=O)CSC1=NCCS1)c1ccccc1 | 17.0% | 13.5% | -5.5% | i | 0.3% | i
COC(=O)c1ccc(N2CCCCC2)c(NS(=O)(=O)c2ccc(C)cc2)c1 | -8.6% | 1.5% | ? | ? | 16.4µM* | i
COc1cc(NC(=S)NC2CC(C)(C)NC(C)(C)C2)c(OC)cc1Cl | -9.7% | -19.5% | -11.5% | ? | -23.9% | i
CCCc1nc(-c2ccc(-c3ccc(F)cc3)cc2)no1 | 12.2% | 6.4% | -16.0% | 20.6µM* | 2.1% | i
CN(/N=C/c1cc(Br)cc(Br)c1O)c1cccc(C(F)(F)F)n1 | ? | ? | 16.4µM* | i | 7.31µM* | ?
COC(=O)c1cc(CNC(=O)c2ccncc2)cc(NC(=O)c2ccccc2Cl)c1 | / | / | -10.4% | / | -4.0%[9.04 µM] | /
COc1ccc(CCNC(=O)Cn2c(=O)cnc3ccccc32)cc1 | ? | ? | 23.1µM* | i | ? | ?
CCOc1ccc2nc(NC(=O)CN3CCC(n4nnc5cc(C(F)(F)F)ccc54)CC3)sc2c1 | -20.5% | ? | 23.1µM* | i | 14.6µM* | i
O=S(=O)(c1ccc(-c2ccon2)s1)N1CCN(c2ccccn2)CC1 | -10.3% | 2.3% | -25.5% | i | -14.5% | i
CCOC(=O)c1sc(-c2ccc(Br)cc2)cc1N | 4.2% | ? | ? | i | -26.6% | i
O=C1CC(c2ccc(O)cc2)Oc2cc(O)cc(O)c21 (centres undefined) | -10.5% | 13.0% | -3.1% | i | -17.5% | i
O=C(NCCCN1CCN(c2ccc(F)cc2)CC1)NC12CC3CC(CC(C3)C1)C2 | 16.4µM* | 14.6µM* | 20.6µM* | i | 16.4µM* | i
COc1ccccc1CNC(=O)c1cnn(-c2ccc(F)cc2F)c1C1CCN(C(=O)OC(C)(C)C)CC1 | / | / | ? | i | 16.4µM* | i
Cc1c(Cl)cccc1N=C1SCCN1C(=O)CN1C(=O)NC2(CCCC2)C1=O | -11.3% | ? | 18.4µM* | i | ? | i
SMILES | HT1080-NT tox | HT1080 IDH1KD tx | TDP1 cell noCPT | KB-V1 cytotox | TDP1 cell CPT | KB-3-1 tox
Cc1nn(CCC(=O)NC(C)C)c(=O)c2nn(-c3ccccc3)c(C)c12 | / | / | -7.9% | ? | -11.5% | i
COc1ccc(-n2c(C)c3c(OC)cccc(=O)c3c2C)cc1 | 13.2% | 15.4% | ? | 18.4µM* | ? | i
COc1ccccc1CC(=O)Nc1ccc2nc(N3CCC(C)CC3)cc(C)c2c1 | / | / | ? | i | -21.3% | i
O=C(Nc1ccc(-c2nc3ccccc3o2)cc1)c1ccc(N2CCOCC2)c([N+](=O)[O-])c1 | -22.6% | 1.7% | 4.61µM* | i | 7.31µM* | i
CC(=O)c1ccc(NC(=O)C(C)Oc2ccc(N(C)S(=O)(=O)c3ccc(C)cc3)cc2)cc1 (centres undefined) | -1.9% | -1.8% | ? | ? | ? | i
NC1=NC(=Nc2ccc(Cl)cc2)c2ccccc21 | -29.5% | ? | -29.0% | i | 0.5% | i
COc1ccc(C(=O)c2cnc3cc4c(cc3c2C)OCO4)cc1 | -6.3% | -10.5% | ? | ? | ? | i
CNC(=S)NCCc1c[nH]c2ccc(OC)cc12 | 2.2% | 16.8% | -0.6% | i | -4.0% | i
O=C(N1CCN(c2ccc(F)cc2)CC1)C1(c2cccs2)CCOCC1 | 0.4% | -3.3% | ? | 23.1µM* | -22.4% | i
COC(=O)c1ccc(-n2nnnc2SCC(=O)N2CCCCC2)cc1 | -5.3% | -15.3% | -16.1% | 20.6µM* | -7.7% | i
COc1ccccc1N(CC(=O)NCCSCc1ccc(Cl)cc1)S(C)(=O)=O | -5.6% | -10.0% | 23.1µM*! | i | 20.6µM* | i
C=CCc1cc(Cl)ccc1OCCNCCCOC | -10.6% | 4.6% | ? | ? | ? | i
CCN1CCC(N(Cc2cccc(OC)c2)C(=O)Nc2cccc(C(F)(F)F)c2)CC1 | / | / | 20.6µM* | i | ? | i
Cc1ccc(Cl)cc1NC(=O)c1oc2ccc(S(=O)(=O)N3CCC4(CC3)OCCO4)cc2c1C | / | / | -14.7% | / | -24.5% | /
COc1ccc(N(CC(=O)NC2CCCCC2)C(=O)CCCC(=O)Nc2ccccn2)cc1 | 0.5% | 0.8% | -7.0% | i | 0.6% | i
COc1cccc(Nc2nc3c(S(=O)(=O)c4cc(C)ccc4C)nnn3c3ccsc23)c1 | / | / | ? | i | -24.5% | i
O=S(=O)(c1ccccc1)N1CCC2(CC1)CN(c1ncccn1)C2 | / | / | -11.1% | / | -2.3% | /
CCOc1ccc(CCNC(=O)Cn2nnc(-c3ccc(C(F)(F)F)cc3)n2)cc1OCC | / | / | ? | i | -19.5% | i
CC1CCC/C(=N\NC(=O)c2ccncc2)C1 (centres undefined) | -8.0% | -7.6% | -18.0% | i | 5.1% | i
CCN(CC(=O)Nc1ccc(NC(C)=O)cc1)C(=O)c1cccc(-n2cccc2)c1 | 3.4% | 4.3% | ? | ? | -0.6% | i
